# Assay results as given in the supplement of paper PMC10338343.
# ± gives the standard deviation.
# Tested on: MILI (PIWIL2) piRISC loaded with L1MC piRNA (26 nt)
# Experiment: pre-steady-state target cleavage rate (min^-1); guide: L1MC piRNA 5'p-UAACUAAAUACUAUGCAAGCUGUAGG; MIWI and MILI are mouse PIWI proteins and EfPiwi is from a freshwater sponge; tags in brackets are library labels; higher = faster piRNA-guided slicing of the target
# Summary of the method: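 A transcribed, DNA-blocked target RNA library […] was incubated at 33 °C for 0–8 or 0–960 min with 1 nM active affinity-purified piRISC carrying one synthetic guide, in HEPES–potassium acetate buffer with or without 500 nM GTSF1 partner protein. Uncleaved targets were then sequenced and normalised to depth and to weakly complementary targets. Data from three trials were pooled, with k3 capped at 0.0001 min^-1, and a burst-and-steady-state fit yielded the pre-steady-state cleavage rate.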
# [1] = auxiliary factor: 500 nM mouse GTSF1
# [2] = auxiliary factor: none (no GTSF1)
# 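Also: 1 nM active piRISC with 0.1 nM target library at 33 °C single turnover.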
Sequence,pre-steady-state target cleavage rate [1],pre-steady-state target cleavage rate [2]
UCCUGGAUGUCGAUGCAUAGUAUUUACGUUA,0.158 ± 0.033,0.00337 ± 0.0029
UCCUGGAUGUCGAUGCGUAGUAUUUAGUUA,0.0121 ± 0.0036,0.00501 ± 0.0024
UCCUGGAUGUGGUUGGAUAGUAUUUAGUUA,0.109 ± 0.019,0.00858 ± 0.0028
UCCUGGAUCAGCAACCAUAGUAUUUAGAAA,0.00948 ± 0.0046,< 0.0001
UCCUGGAUGAGCUUGCAAAGUAUUUUGUUA,0.0703 ± 0.019,0.00392 ± 0.0026
UCCUGGAACAGCUUGCAAAGUUUUUAGUUA,0.0201 ± 0.0064,0.0029 ± 0.0026
UCCUGGAUGUGCAUGCAUAGUAUUAAGUUA,0.122 ± 0.017,0.00463 ± 0.0027
UCCUGGAUGUCGUUGCAUAGUCAUUUAGUUA,0.00441 ± 0.0039,0.00434 ± 0.0028
UCCUGGAUCACGAUGCAUAGUAUUUAGUUA,0.134 ± 0.013,0.00516 ± 0.0028
UCCUGGAUGUCGAUGCUUAGUAUUUAGUUA,0.019 ± 0.0053,0.00602 ± 0.0019
UCCUGGAUGUGCUUCCUUAGUAUUUAGUUA,0.0394 ± 0.0077,0.00557 ± 0.0022
UCCUGGUACACCUUGCAAAGUAUUUAGUUA,0.0646 ± 0.011,0.0081 ± 0.0033
UCCUGGAUGUGGAUGCAUAGUAUUUAGUAA,0.0714 ± 0.012,0.00471 ± 0.003
UCCUGGAUCAGCUUGCAUAGUGAUUUAGUUA,0.0194 ± 0.0067,0.00404 ± 0.0022
UCCUGGAUGUGCUUGCAUAGUAUGUUAGUUA,0.0646 ± 0.012,0.00452 ± 0.0032
UCCUGGAUGUCCUUCAUAGUAUUUAGUUA,0.0147 ± 0.004,0.00296 ± 0.0021
UCCUGGAUGAGCUUGCUUAGUAUUUACUUA,0.124 ± 0.031,0.00394 ± 0.0031
UCCUGGAUGAGCUUGGUUAGUAUUUAGUUA,0.195 ± 0.02,0.0158 ± 0.0039
UCCUGGUACAGCUUGGAUAGUUUUUAGUUA,0.0597 ± 0.014,0.00594 ± 0.0035
UCCUGCUACAGCUUGCAUAGUAUUUAGUUG [g2:g25:cont:t1G],0.145 ± 0.013,0.0083 ± 0.0024

Sequence,pre-steady-state target cleavage rate [1],pre-steady-state target cleavage rate [2]
UCCUGGAUGUCCUUGCUUACUAUUUAGUUA,0.016 ± 0.0064,0.00305 ± 0.0023
UCCUGGAUGUCCUUGCAUUGUAUUUAGUUA,0.0543 ± 0.012,0.00683 ± 0.002
UCCUGGUACAGCAUGCAUAGUAUUUACUUA,0.0914 ± 0.025,0.00419 ± 0.0038
UCCUGGAACAGCUUCGAUAGUAUUUAGUUA,0.262 ± 0.015,0.00483 ± 0.0022
UCCUGGAUGUGCUUGCUUAGUAUAUAGUUA,0.0668 ± 0.011,0.00411 ± 0.0025
UCCUGGAUGUGCUUGCAUAGAUUUUAGUUA,0.00729 ± 0.0044,0.00375 ± 0.0024
UCCUGGAUGUCCUUGGAUAGUAUUUAGUAA,0.121 ± 0.019,0.00376 ± 0.0019
UCCUGGAUGUCGAUGCAUAGUUUAUAGUUA,0.00501 ± 0.0045,0.00379 ± 0.0026
UCCUGGAUGUCGUUGGCAUAGUAUUUAGUUA,0.0621 ± 0.015,0.0049 ± 0.003
UCCUGGAACAGCUUGCAUAGUCAUUUAGUUA,0.0205 ± 0.008,0.00479 ± 0.0022
UCCUGGAUGUCGUUUCAUAGUAUUUAGUUA,0.0434 ± 0.0083,0.00464 ± 0.0023
UCCUGGAUGUGCAUGCAUAGUAUUUAGUAA,0.121 ± 0.017,0.00467 ± 0.0026
UCCUGCUACUCGUUGCAUAGUAUUUAGUAA,0.127 ± 0.02,0.00373 ± 0.0021
UCCUGGAUGUCCUUGCAUAGUGAUUUAGUUA,0.0104 ± 0.0052,0.00503 ± 0.0028
UCCUGGUACAGCUUGCUUAGUAUAUAGUUA,0.197 ± 0.045,0.00855 ± 0.0026
UCCUGGAACAGCUUGCAUAGUAUCUAGUUA,0.213 ± 0.03,0.00512 ± 0.0024
UCCUGGAUGUCGAGGCAUAGUAUUUAGUUA,0.0728 ± 0.016,0.00723 ± 0.0026
UCCUGGAACUGCUUGCAUAGUAUUUACUUA,0.0984 ± 0.027,0.00292 ± 0.0023
UCCUGGAACAGCUUGCAUUGUAUAUAGUUA,0.149 ± 0.017,0.00496 ± 0.0025
UCCUGGAUGUGGUUGCAUUGUAUUUAGUUA,0.0353 ± 0.0089,0.00721 ± 0.0036

Sequence,pre-steady-state target cleavage rate [1],pre-steady-state target cleavage rate [2]
UCCUGGAUGUCCUUGGAUAGUAUAUAGUUA,0.165 ± 0.035,0.0038 ± 0.0025
UCCUGGAUGUCCUUGCAUACAUUUUAGUUA,0.00731 ± 0.0047,0.00422 ± 0.0019
UCCUGGAUGUCGUUGCAUAUUAUUUAGUUA,0.0246 ± 0.0061,0.00364 ± 0.0023
UCCUGCAACAGGUUGCAUAGUAUUUAGUUA,0.248 ± 0.022,0.00771 ± 0.0033
UCCUGGAACAGCAUGCAAAGUAUUUAGUUA,0.129 ± 0.014,0.00836 ± 0.0026
UCCUGGAUGAGCUUGCAGAGUAUUUAGUUA,0.0869 ± 0.0095,0.00792 ± 0.0024
UCCUGGUACAGGUUGCAUAGUAUUUUGUUA,0.189 ± 0.042,0.0111 ± 0.0045
UCCUGGAUGUCCUUGCAUAGUACUUUAGUUA,0.0282 ± 0.011,0.00534 ± 0.0022
UCCUGGAUGUCGUUGCAUAGUUAUUUAGUUA,0.00477 ± 0.0039,0.00324 ± 0.003
UCCUCGUACUGCUUGCAUAGUAUUUAGUUA,0.264 ± 0.0097,0.00745 ± 0.0024
UCCUGGAUGUGCUUGCUUAGUAUUUAGUUA,0.094 ± 0.013,0.0114 ± 0.0031
UCCUGGAUGUCCUUGCAUCGUAUUUAGUUA,0.0423 ± 0.015,0.00482 ± 0.0021
UCCUGGAUGUGCUUGGAAAGUAUUUAGUUA,0.0377 ± 0.0067,0.00729 ± 0.002
UCCUCCUACAGCUUGCUAUGUAUUUAGUUA,0.0502 ± 0.011,0.00506 ± 0.0018
UCCUGGAACAGCAUGCAUAGUAUAUAGUUA,0.247 ± 0.025,0.0058 ± 0.0025
UCCUGGAUGUCGAAGCAUAGUAUUUAGUUU [g2:g16:cont:t1U],0.0307 ± 0.0082,0.00447 ± 0.0018
UCCUCCUUCUGCUUGCAUAGUAUUUAGUUA,0.269 ± 0.018,0.00966 ± 0.002
UCCUGGAUCACCUUGCAUUGUAUUUAGUUA,0.094 ± 0.015,0.00486 ± 0.0032
UCCUGGAUGAGCUUGGAUAGUAUUUAGUAA,0.178 ± 0.027,0.00491 ± 0.0023
UCCUGGAUCAGCUUGCAAAGUAUUUACUUA,0.0828 ± 0.013,0.00392 ± 0.0024
